High-throughput results (PubChem BioAssay)
Compounds with a hit are over-represented: about 2.4% of the library has one in this group of screens.
YjeE inh: inhibitors of E. coli YjeE (TsaE) | P0AF67 | purified YjeE enzyme, qHTS inhibition assay | Potency, µM | 71,000 tested, 0.05% active
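Purified YjeE (10 uM) with BODIPY Texas Red-labeled ADP probe (2 uM); compounds pin-transferred, 15 min at room temperature. Binding inhibition read as decreased fluorescence polarization; ADP titration as control.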
Hsp90 Hop PPI: changes Hsp90-Hop TPR2A binding signal, up or down. AlphaScreen TPR2A-His6 binding biotin-Hsp90 C-terminal peptide. Potency, µM (series often up to 57 µM). 71,000 tested, 0.44% active. AID 595; active means well fitted curve in either direction with a large enough effect; inconclusive means small, poorly fitted or top-dose-only effect, or another doubt
Tau fil binding: binds recombinant human tau filaments; AID 596; 71,000 tested, 2% active; Potency, µM (highest dose often 57.1 µM); recombinant tau filaments, thioflavin S fluorescence, 15 h; filaments grown with octadecylsulfate alongside compound; P10636;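 further: actives lower thioflavin S fluorescence by blocking filaments or displacing dye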
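His-tagged recombinant human tau (exons 2, 3, 10; 1 uM final) fibrillized with 30 uM sodium octadecylsulfate, 15 h at 37 C, in pH 7.4 HEPES buffer with 10 uM thioflavine S and 5 mM DTT. Reduced ThS fluorescence (450/510 nm) marks activity.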
BRCT inh green: BRCA1 BRCT-phosphoprotein interaction inhibition; P38398; BRCA1 BRCT-phosphopeptide binding, green fluorescence polarization; Potency, µM (titrated, usually from 76.9 µM), hits mostly inhibitors; 75,000 tested, 0.05% active
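Compounds were incubated for 12 min at room temperature with a complex of 100 nM fluorescein-tagged pBACH1 decapeptide and 250 nM His-tagged BRCT protein. Buffer was phosphate pH 7.3 with EDTA, DTT and Tween 20. Disruption of binding lowers the polarization signal.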
Pol III holo inh: inhibitors of bacterial DNA polymerase III holoenzyme | reconstituted DNA polymerase III holoenzyme replication, biochemical | Potency, µM (doses to about 57.1 µM) | 71,000 tested, 0.25% active | AID 603
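Reconstituted *E. coli* holoenzyme (0.35 nM Pol III, 1 nM beta, 154 nM SSB, 2 nM primase) was preincubated with compound for 15 min at RT. Synthesis on 1.4 nM ssM13Gori ran 35 min, then was stopped with PicoGreen/EDTA and read as dsDNA fluorescence.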
BRCT PPI red: inhibitors of human BRCA1 BRCT-phosphoprotein interaction (red fluorophore); BRCT-phosphopeptide binding, red fluorescence polarization; Potency, µM (series often up to 76.9 µM), usual class: inhibitors; 75,000 tested, 0.03% active
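Rhodamine-labelled pBACH1 10-mer (100 nM) bound to BRCT domain (100 nM) at pH 7.3; compounds incubated 12 min room temperature, polarization read. Free peptide defines full inhibition; unlabelled decapeptide titrated as control.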
A number is an active result; i = inactive; ? = inconclusive; nt = not tested or not shown; ! = not confirmed by another sample; [ ] = dose if it differs, or a comment. Unless noted, the call rests on the fitted dose curve; in most records, active means well fitted curve in the direction sought with a large enough effect; inconclusive means small, poorly fitted or top-dose-only effect, or another doubt; inactive means no such curve, though single readings can be large; an effect the other way counts as inactive or inconclusive.

SMILES | YjeE inh | Hsp90 Hop PPI | Tau fil binding | BRCT inh green | Pol III holo inh | BRCT PPI red
O=C1CSC(=S)N1/N=C\c1ccc(Cl)c([N+](=O)[O-])c1 | i | i[11 µM] | 4µM | i[15.4 µM] | i[11.4 µM] | i[15.4 µM]
O=C(CSc1nc2ccccc2o1)c1cc2ccccc2oc1=O | i | i | 25µM | i | i | i
CN1CCc2c(sc(/N=C/c3cccs3)c2C(N)=O)C1 | i | i | i | i | i | i
CCN(CC)c1ccc(C(=S)N2CCN(c3ccccc3)CC2)cc1 | i | i | 5.01µM | i | ? | i
O=[N+]([O-])c1cccc(/C=N\Nc2ccc3ccccc3n2)c1O | i | ? | 3.2µM | i[15.4 µM] | i[11.4 µM] | i[15.4 µM]
CC(C)c1ccc2oc(-c3cc(N)ccc3O)nc2c1 | i | i[11 µM] | 3.2µM | i | i[11.4 µM] | i
Cc1ccc(NC(=O)CSCC(N)=O)cc1C | i | ? | 3.2µM | i | i | i
Cc1cc2cc(CNC(=O)Nc3ccccc3)ccc2n1C | i | ? | 20µM | i | i | i
CN(C)C(=O)c1ccc(-c2cc(Nc3ccccc3)ncn2)cc1 | i | i | i | i | i | i
Cn1c(C(=O)NCc2ccc3c(c2)OCO3)cc2sccc21 | i | i | i | i | i | i
O=C1SC(c2ccccc2)=N/C1=C/c1ccco1 | i | i | 25µM | i | i | i
c1cncc(-c2csc(NCc3ccco3)n2)c1 | nt | nt | nt | i | nt | i
Nc1ccc(N=Nc2ccccc2)c(N)c1 | i | ? | 1.58µM | i | i | i
Cn1c(SCC(=O)Nc2ccc(N3CCOCC3)c(Cl)c2)nnc1-c1ccccc1 | i | i | 10µM | i | i | i
Cn1c(/N=C/c2c(O)ccc3ccccc23)nc2ccccc21 | i | i[11 µM] | ? | i | i[11.4 µM] | i
CC(=O)NCCNc1nc(-c2cccc(C#N)c2)nc2ccccc12 | i | i | i | i | i | i
CC(C)C1=CC2=CCC3[C@@](C)(CCC[C@@]3(C)C(=O)O)C2CC1 (stereo partly specified) | nt | nt | nt | i | nt | i
CCCCn1c(=NC(=O)c2cccnc2)c(C(=O)OCC)cc2c(=O)n3ccccc3nc21 | i | i | i | i | i | i
COc1ccc(Oc2ncc3nc(C)c(=O)n(CCC#N)c3n2)cc1 | i | i | i | i | i | i
COc1ccc(-c2oc(/N=C/N3CCOCC3)c(C#N)c2-c2ccc(OC)cc2)cc1 | i | i | 1µM | i | i | i
CN1C(=O)CSc2ccc(NC(=O)N3CCN(c4ccccn4)CC3)cc21 | i | i | i | i | i | i
Nc1ccn([C@@H]2O[C@@H](CO)[C@@H](O)[C@H]2O)c(=O)n1 | i | i | nt | i | i | i
O=C(COC(=O)c1cc(-c2cccs2)nc2ccccc12)NCc1ccco1 | i | i | 15.8µM | i | i | i
CCCCn1c(=NC(=O)c2ccco2)c(C(=O)OCC)cc2c(=O)n3ccccc3nc21 | i | i | 7.9µM | i | i | i
Nc1cc(Cl)c(N)cc1Cl | i | i | 25µM | i | i | i
SMILES | YjeE inh | Hsp90 Hop PPI | Tau fil binding | BRCT inh green | Pol III holo inh | BRCT PPI red
Cc1cccc(N2CCN(C(=O)C3CCN(S(=O)(=O)c4cccc5nsnc45)CC3)CC2C)c1 (stereo unspecified) | i | i | 25µM | i | i | i
CCNc1ncc2nc(-c3ccccc3)c(=O)n(C)c2n1 | i | ? | i | i | i | i
O=C(c1cccc(F)c1)N1CCC2(CC1)CN(c1ccc(-c3ccccc3)cc1)C2 | i | i | i | i | i | i
Fc1c(F)c(F)c(CSc2nc3ccccc3[nH]2)c(F)c1F | i | 4µM | i | i | i | i
O=C1c2ccccc2C(Nc2ccc3c(c2)OCCO3)N1Cc1ccccc1 (stereo unspecified) | i | ? | 20µM | i | i | i
CN(Cc1ccccc1)C(=O)N[C@@H](Cc1ccccc1)C(=O)O | i | i | i | i | i | i
Nc1c(C(=O)c2ccc(Br)s2)oc2ccccc12 | i | i | 13µM | i | i | i
COc1ccc2nc(SCC(=O)N(C)C3CCCCC3)c(C#N)cc2c1 | i | i | i | i | i | i
c1ccc(-c2cccc(N3CC[C@@]4(CCCNC4)C3)c2)cc1 | i | ? | 13µM | i | i | i
C=CCCC/C=C(/C)C(OCc1ccc(OC)cc1)C(CC/C=C(\C)C(N)=O)OC (stereo unspecified) | nt | nt | nt | i[15.4 µM] | nt | i[15.4 µM]
C[C@@]1(C(=O)O)NCCc2cc(O)c(O)cc21 | i | ? | i | i | 7.94µM | i
Cc1cc(N)c2ccccc2[n+]1CCCCCCCCCC[n+]1c(C)cc(N)c2ccccc21 | ? | ? | i | i[3.08 µM] | 16µM! | i
c1ccc(-c2noc(CN3CCN(c4ccccc4)CC3)n2)cc1 | i | i[2.3 µM] | i | i | i | i
Cc1ccccc1C(N)=O | i | i | i | i | i | i
Nc1cc(Cl)c(N)c(Cl)c1 | i | i | i | i | i | i
CCNc1ncc2nc(-c3ccccc3)c(=O)n(-c3ccc(OC)cc3)c2n1 | i | 4µM | i | i | i | i
COCCn1c(=O)c(-c2cc(F)cc(F)c2)nc2cnc(N3CCOCC3)nc21 | i | i | i | i | i | i
CN1CCc2cc(O)c(O)cc2[C@H](c2ccccc2)C1 | i | i | i | i | i | i
C=C1c2c(Cl)ccc(O)c2C(O)=C2C(=O)[C@@]3(O)C(O)=C(C(N)=O)C(=O)[C@@H](N(C)C)[C@@H]3[C@@H](O)[C@H]12 | i | i | i | i | i | i
CN(C)c1ccc(N=Cc2ccco2)cc1 | i | ? | 13µM | i | i | i
COC(=O)[C@@H]1C[C@@]2(O)[C@H](O)[C@H](O)[C@H](O)C[C@H]2N1Cc1ccc(N2CCN(C)CC2)cc1 | nt | nt | nt | i | nt | i
CCN1C(=O)[C@@H]2[C@H]3C(=CC[C@H]2C1=O)C(=O)[C@H]1OC1[C@H]3O (stereo partly specified) | nt | nt | nt | i[15.4 µM] | nt | i[15.4 µM]
N.N.O=C(O)C1(C(=O)O)CCC1.[Pt] | i | ? | i | i[3.08 µM] | 7.9µM | i
CCCSC1=N/C(=C\C=C\c2ccco2)C(=O)S1 | i | i | 2µM | i | 1.26µM | i
C/C(=C\C(=O)c1ccc(C)o1)Nc1ccc2c(c1)OCO2 | i | i | 13µM | i | i | i
CCCCCn1c(=NC(=O)c2ccco2)c(C(=O)OCC)cc2c(=O)n3ccccc3nc21 | i | i | 5µM | i | i | i
CN1CCN(C(=S)c2ccc(N(C)C)cc2)CC1 | i | i | i | i | i | i
